Screening results from PubChem.
Luciferase inh: blocks purified firefly luciferase enzyme activity | Potency, µM (doses to about 115 µM), most hits filed as inhibitors | purified P. pyralis luciferase, luminescence, biochemical | 2.5% of 76,000 active; note: nearly all actives have a fitted effect of over 65% in size
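FLuc 10nM, D-luciferin 10uM, ATP 10uM, Mg acetate 10mM, Tris acetate pH 7.5, Tween/BSA; cpd qHTS; enzyme added last; CCD luminescence.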
HEK293 tox: cytotoxic compounds in HEK 293 cells. HEK 293 viability, ATP luminescence (CellTiter-Glo), 48-72 h. Potency, µM (series often up to 115 µM), inactives show top-dose activity change, negative = cytotoxicity, hits mostly inhibitors. 6.6% of 94,000 active; note: nearly all actives have a fitted effect of over 60% in size
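HEK 293 seeded at 250 cells/well receive compound via pintool. After 48 or 72 hr at 37 degree Celsius, 5% CO2 and 95% humidity, CellTiter-Glo is dispensed and luminescence read following 10 min at room temperature.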
NPR1 antag: blocks ANP-stimulated signaling of human Npr1 receptor; Potency, µM (doses to about 46.3 µM), for the others: at the highest dose activity change, negative = inhibition, most hits filed as inhibitors; 1.6% of 76,000 active; HEK293 hNpr1 GloSensor cGMP, ANP-stimulated luminescence; AID 1347048; P16066; calls by dose curve; note: nearly all actives have a fitted effect of over 60% in size
Target sequence (P16066 whole entry, looked up): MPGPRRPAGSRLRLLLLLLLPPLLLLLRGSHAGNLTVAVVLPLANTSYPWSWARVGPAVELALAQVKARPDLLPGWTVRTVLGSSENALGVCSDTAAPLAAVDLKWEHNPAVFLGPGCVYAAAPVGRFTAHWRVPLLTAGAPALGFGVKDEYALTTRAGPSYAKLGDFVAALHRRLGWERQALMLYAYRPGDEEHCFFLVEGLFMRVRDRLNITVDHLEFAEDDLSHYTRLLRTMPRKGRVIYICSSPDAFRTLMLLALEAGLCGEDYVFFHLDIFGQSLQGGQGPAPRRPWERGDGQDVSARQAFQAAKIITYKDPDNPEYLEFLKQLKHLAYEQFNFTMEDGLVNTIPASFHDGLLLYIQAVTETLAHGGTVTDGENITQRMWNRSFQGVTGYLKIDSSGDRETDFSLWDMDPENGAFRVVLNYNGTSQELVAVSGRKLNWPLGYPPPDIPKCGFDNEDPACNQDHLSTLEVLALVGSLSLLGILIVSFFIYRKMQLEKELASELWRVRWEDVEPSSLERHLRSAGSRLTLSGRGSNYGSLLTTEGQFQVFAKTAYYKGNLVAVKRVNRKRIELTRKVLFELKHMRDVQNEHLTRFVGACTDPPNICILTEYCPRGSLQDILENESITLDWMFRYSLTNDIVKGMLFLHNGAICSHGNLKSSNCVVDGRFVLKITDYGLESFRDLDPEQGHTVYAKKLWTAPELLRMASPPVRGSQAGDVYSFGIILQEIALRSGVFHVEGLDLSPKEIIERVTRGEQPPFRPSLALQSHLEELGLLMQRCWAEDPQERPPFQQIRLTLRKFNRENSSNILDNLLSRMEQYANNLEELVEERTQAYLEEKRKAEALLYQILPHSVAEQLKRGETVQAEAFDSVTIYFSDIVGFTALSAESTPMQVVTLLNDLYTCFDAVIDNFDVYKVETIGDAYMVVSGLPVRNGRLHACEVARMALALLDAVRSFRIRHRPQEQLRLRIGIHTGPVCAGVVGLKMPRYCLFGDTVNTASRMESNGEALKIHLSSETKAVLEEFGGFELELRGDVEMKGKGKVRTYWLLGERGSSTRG
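Compound pre-incubated 30 min at room temperature on GloSensor-loaded HEK293 cells stably carrying hNpr1 and the pGS-40F cGMP biosensor. Stimulation uses hNppA at 0.1 nM final; luminescence is taken at baseline and 20 min post-agonist.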
SNCA expr inh: SNCA gene expression inhibition; HEK-293 SNCA-luciferase knock-in, luminescence, 24 h; Potency, µM (doses to about 57.2 µM), for the others: top-dose activity change, negative = inhibition, usual class: inhibitors; 0.17% of 140,000 active;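 note: plate controls were DMSO cells for no effect and cell-free wells for full effect; nearly all actives have a fitted effect of over 45% in size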
NIH3T3 tox: NIH 3T3 cell cytotoxicity. NIH 3T3 viability, CellTiter-Glo ATP luminescence, 48-72 h. 4.3% of 94,000 active. Potency, µM (top dose mostly 96.7 µM), without a hit: at the top dose activity change, negative = cytotoxicity, hits mostly inhibitors. AID 1345082; note: nearly all actives have a fitted effect of over 55% in size
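Mouse fibroblast NIH 3T3 cells, 400 per well, received compound via pintool and were incubated for 48 or 72 hr prior to CellTiter-Glo ATP luminescence measurement.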
HEK293 viab: counter-screen for SNCA expression inhibitors: cell viability. AID 1671193. HEK-293-SNCA-luc viability, GF-AFC fluorescence, 24 h. 0.12% of 150,000 active. Potency, µM (highest dose often 57.1 µM), for the others: at the top dose activity change, negative = cytotoxicity, actives largely listed as cytotoxic;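 note: 0% = DMSO-treated cells and -100% = medium-only wells without cells; nearly all actives have a fitted effect of over 30% in size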
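Cytotoxicity counterscreen: after 24 h compound treatment of genome-edited SNCA-luciferase HEK-293 cells, live-cell protease substrate GF-AFC read by fluorescence after 30 min; activity scaled between DMSO (0%) and medium-only (-100%), curves Hill-fitted.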
Active calls of the source: *; i = inactive; ? = inconclusive; nt = not tested or not shown; [ ] = dose if it differs, or a comment. An excerpt weighted towards active compounds, which were near 7.4% of everything screened. Unless noted, calls come from the whole dose curve; as a rule, active = well fitted curve in the direction sought with a large enough effect; inconclusive = small, poorly fitted or top-dose-only effect, or another doubt; inactive = no such curve, though single readings can be large; an effect the other way counts as inactive or inconclusive. Unless noted, % is set by controls: 0 for no effect and ±100 for the full control effect; potency is the fitted concentration of half-maximal effect.

SMILES	Luciferase inh	HEK293 tox	NPR1 antag	SNCA expr inh	NIH3T3 tox	HEK293 viab
CC(C)CNc1ccc2c(n1)C(C)(C(=O)NC(C)C)CN(Cc1ccccc1)C2 (stereo unspecified)	i	63.1µM*	?	?	35.5µM*	?
CC(C)C(=O)N1CCC2(CC1)OC(=O)N(Cc1ccccc1)C2(C)c1ccccc1 (stereo unspecified)	i	?	-7.5%[70.6 µM]	-13.8%[87.6 µM]	10µM*	-12.0%[87.6 µM]
CCN(CC)C(=O)c1cccc2c1CCN2C(=O)Nc1cccc(C)c1	i	?	-15.2%	42.9%	?	-27.5%
N#Cc1cccc(NC(=S)N[C@H]2CO[C@H]3[C@@H]2OC[C@@H]3n2nnnc2Oc2cccc(N3CCOCC3)c2)c1	i	44.7µM*	0.0%	-17.6%	-28.3%	-12.1%
COc1cccc(-c2cc(C(=O)NCc3c(C)cc(C)[nH]c3=O)c3c(c2)ncn3C)c1OC	i	-12.3%	-11.2%	11.5%	?	-17.5%
Cc1ccc2c(n1)N(C)[C@H](CO)CCN(Cc1ccc(C(C)C)cc1)C2	i	63.1µM*	-16.0%[70.6 µM]	18.9%[87.6 µM]	?	-0.2%[87.6 µM]
Cc1ccccc1C(=O)NC1CCN(c2ccc3nnc(C)n3n2)C1 (stereo unspecified)	nt	-11.0%[172 µM]	nt	nt	-20.7%[138 µM]	nt
O=C(Nc1ccncn1)[C@@H]1C[C@@H](c2cccc(C(F)(F)F)c2)N(CC2CCOCC2)C1	i	79.4µM*	-6.7%[70.6 µM]	-27.5%[87.6 µM]	?	-6.8%[87.6 µM]
C/C=C(/C)C(=O)O[C@H]1[C@H](OC(=O)/C(C)=C\C)[C@@]23C(CC1(C)C)[C@]1(CCC4[C@@]5(C)CC[C@H](O[C@@H]6O[C@H](C(=O)O)[C@@H](O)[C@H](O[C@@H]7O[C@H](CO)[C@H](O)[C@H](O)[C@H]7O[C@@H]7O[C@@H](C)[C@H](O)[C@@H](O)[C@H]7O[C@@H]7OC[C@@H](O)[C@H](O)[C@H]7O)[C@H]6O[C@@H]6O[C@H](CO)[C@H](O)[C@H](O)[C@H]6O)C(C)(C)C5CC[C@@]4(C)[C@]1(C)C[C@H]2O)O[C@H]3O (stereo partly specified)	nt	nt	nt	nt	nt	3.57µM*
CCCCOc1ccc(CN2C[C@@H]3C(=O)N(C)C(=O)[C@@H]3C2)cc1	28.2µM*	?	-21.1%	44.2%	-7.7%	0.8%
CC1(C(=O)NCc2cccnc2)CCc2cnc(NCc3ccccc3)nc21 (stereo unspecified)	i	-25.9%[172 µM]	-2.5%[70.6 µM]	?	35.5µM*	-7.5%[87.6 µM]
CC(=O)Nc1cccc(-c2cnc3n[nH]c(-c4ccccc4C)c3n2)c1	i	70.8µM*	-22.7%[70.6 µM]	1.3%[87.6 µM]	44.7µM*	-27.0%[87.6 µM]
Cc1ccc(C(=O)N2CCC3(CNc4ccccc4[S+](=O)([O-])N3)C2)cc1 (stereo unspecified)	i	?	1.2%	5.1%	?	-8.3%
Cn1nccc1-c1cccc(CCOc2cnc3c(ccn3CC(=O)O)c2)c1	i	-8.9%[172 µM]	-13.3%[70.6 µM]	0.9%[87.6 µM]	44.7µM*	3.1%[87.6 µM]
O=C(CN1C(=O)NC(c2ccc(Cl)cc2)C2=C1COC2=O)Nc1cc(F)cc(F)c1 (stereo unspecified)	i	25.1µM*	-28.6%	-8.2%	25.1µM*	-8.8%
COc1ccccc1CN1Cc2cc(NC(=O)c3ccc(Cl)cc3)ccc2OC(C)C1=O (stereo unspecified)	i	25.1µM*	-4.5%	-27.5%	?	-9.0%
O=C(NCCc1ccc(Cl)cc1)c1ccc2nnc(C3CC3)n2c1	nt	?	nt	1.7%	?	-7.4%
Cc1cc(=O)n(CC(=O)Nc2cc(Cl)ccc2C)c(N2CCC(C)CC2)n1	i	35.5µM*	?	?	35.5µM*	-5.1%
COc1ccc(C(=O)N[C@H]2C[C@@H](c3nc(-c4ccncc4)no3)N(C)C2)cc1	i	0.3%[172 µM]	5.8%[70.6 µM]	-15.4%[87.6 µM]	i	?
N#Cc1ccc(CN2CCC[C@H]2c2nc(-c3ccnc(N4CCOCC4)c3)no2)cc1	i	?	?	-0.3%[87.6 µM]	-26.4%[138 µM]	-14.0%[87.6 µM]
Cc1ccc(C2Cn3nnc(C(=O)N4CCC(C(=O)NCc5ccccc5)CC4)c3CO2)cc1 (stereo unspecified)	39.8µM*	2.9%	2.6%	44.0%	-8.5%	-0.1%
CCc1cccc2c(C(CC(=O)NCc3ccco3)c3ccc(OC)c(OC)c3)c[nH]c12 (stereo unspecified)	i	?	-15.8%	7.0%	?	-19.6%
Cc1ccc(-c2ccc(CCC(=O)N[C@@H]3CCOC[C@H]3OCC(=O)O)o2)cc1	25.1µM*	-11.2%	-2.0%	-12.2%	-0.7%	4.2%
O=C(C1CCCC1)N1CCc2nc(-c3ccccc3)nc(-c3ccc(Cl)cc3)c2C1	i	35.5µM*	-13.4%	1.0%	?	-1.5%
CN(c1ccccc1)c1ccc2c(n1)CN(Cc1ccc(F)cc1)C(=O)CO2	50.1µM*	?	?	3.5%[87.6 µM]	89.1µM*	-0.1%[87.6 µM]
SMILES	Luciferase inh	HEK293 tox	NPR1 antag	SNCA expr inh	NIH3T3 tox	HEK293 viab
COc1ccc(-n2c(=O)c(C(=O)NCCSC)nc3cccnc32)cc1	nt	i	nt	-17.0%	-6.2%	-2.5%
Cc1nnc(-c2cc(Nc3cccc(N(C)C)c3)ccn2)n1C1CCCCC1	i	89.1µM*	-5.9%[70.6 µM]	9.5%[87.6 µM]	?	0.2%[87.6 µM]
COCC1CN(C)CC12CCN(C(=O)c1cc(Cl)ccc1OC)CC2 (stereo unspecified)	i	?	-5.3%	2.7%	-28.9%	3.5%
CC(=O)Nc1cccc(-c2ccc3ncn(-c4cccnc4)c(=O)c3n2)c1	i	-23.0%[172 µM]	0.5%[70.6 µM]	10.7%[87.6 µM]	?	7.1%[87.6 µM]
CC(C)NC(=O)c1ccc(NC(=O)N2CCCCc3ccccc32)cc1	nt	nt	nt	-3.5%	nt	-7.1%
CC(C)CCN1CCC(N2CCN(S(=O)(=O)Cc3ccc(F)cc3Cl)CC2)C1=O (stereo unspecified)	i	?	-9.4%	?	-30.2%	-11.9%
O=C(NCCN1CCOCC1)c1nc2sccn2c1-c1cccnc1	nt	i	nt	1.9%[87.6 µM]	-5.7%[138 µM]	11.0%[87.6 µM]
CCc1ccc(S(=O)(=O)N2CCC(n3cnnc3-c3ccccc3)CC2)cc1	nt	?	nt	11.3%	?	-7.2%
COCC(=O)N1CCC(N2C(=O)c3c(c(C)nn3-c3ccccc3)C2C2CC2)C1 (stereo unspecified)	nt	-19.8%	nt	nt	?	nt
O=C(NCc1ccc(F)c(F)c1)C1CCc2nnc(C3CC3)n21 (stereo unspecified)	nt	-5.6%	nt	-12.4%	-12.0%	-8.5%[12.5 µM]
COc1ccc(-c2cn3cc(C(=O)NC4CCCCCC4)nc3s2)cc1	nt	-26.3%	nt	-9.3%	-26.4%	-0.5%
COc1ccccc1-c1nc2cnccn2c1NCCC(=O)N1CCc2ccccc21	i	20µM*	-8.2%	19.6%	?	18.7%
Fc1ccc(CN2CCC3(CC(c4cccc(C(F)(F)F)c4)=NO3)C2)cc1 (stereo unspecified)	nt	?	nt	-15.1%	?	4.3%
COc1ccccc1-c1cccc(CN2CCCC(C(=O)NCC(F)(F)F)C2)c1 (stereo unspecified)	nt	44.7µM*	nt	-16.4%	?	-1.1%
